From PubChem
Most compounds without a hit are left out; they make up all but 8.7% or so of the library.
Pf growth 48h: inhibits P. falciparum growth in the first generation, 48 h; P. falciparum luciferase growth in erythrocytes, 48 h; Potency, µM (series often up to 28.7 µM), hits mostly inhibitors; hit rate 5.9% among 310,000; AID 504832
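Luciferase-expressing parasites in RBCs, 2% Hct / 0.1% parasitemia final; RPMI 1640 + 0.5% Albumax; 37 C, 5% CO2, one generation; luminescence read-out, lower signal = inhibition.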
Pf growth 96h: P. falciparum growth inhibition at 96 hour, primary screen for plastid delayed-death inhibitors. P. falciparum luciferase reporter growth, 96 h. Potency, µM (doses to about 28.7 µM), hits mostly inhibitors. AID 504834. hit rate 6.9% among 320,000
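Parasite growth measured via integrated firefly luciferase reporter in P. falciparum. Infected erythrocytes at 2% hematocrit, 0.05% parasitemia final were treated 96 hours at 37 C under 5% CO2, and luminescence was read.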
VACV Venus inh: inhibitors of vaccinia virus (Venus reporter); Vaccinia virus Venus reporter expression, fluorescence; Potency, µM (highest dose often 36.5 µM), hits mostly inhibitors; hit rate 0.46% among 330,000; AID 720580; calls by dose curve; tested in A549 cells; further: nearly all actives have a fitted effect of over 30% in size
Vaccinia mCherry: inhibitors of vaccinia virus infection (mCherry reporter signal). Vaccinia virus mCherry reporter infection, fluorescence. Potency, µM (titrated, usually from 36.5 µM), most hits filed as inhibitors. hit rate 0.63% among 310,000. AID 720579; calls by dose curve; tested in A549 cells; further: nearly all actives have a fitted effect of over 35% in size
AMA1-RON2 inh: inhibitors of Plasmodium falciparum AMA1-RON2 interaction. AlphaScreen AMA1-biotinylated RON2 peptide binding. Potency, µM (top dose mostly 58.2 µM), actives largely listed as inhibitors. hit rate 0.2% among 360,000. AID 720542; further: nearly all actives have a fitted effect of over 45% in size
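AMA1 (3D7) with his tag at 25 nM final met compounds first, then biotinylated RON2 peptide at 25 nM; detection used donor plus acceptor beads, 10 µg/mL apiece, read by AlphaScreen after 30 min at room temperature.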
Of the large screens only hits and unclear results are named; the others gave an inactive call. Unless noted, the call rests on the fitted dose curve; in most records, active means well fitted curve in the direction sought with a large enough effect; inconclusive means small, poorly fitted or top-dose-only effect, or another doubt; inactive means no such curve, though single readings can be large; an effect the other way counts as inactive or inconclusive.

CCOC(=O)c1cc(S(=O)(=O)Nc2ccc(C)cc2Cl)[nH]n1	none (no result: Pf growth 48h, Pf growth 96h, AMA1-RON2 inh)
Fc1ccccc1NC(=S)N1CCN(C/C=C/c2ccccc2)CC1	Pf growth 96h 0.59µM
O=C(CSc1nnc(-c2cc3ccccc3cc2O)n1Cc1ccco1)N1CCc2ccccc2C1	Pf growth 96h 1.7µM, VACV Venus inh inconclusive (no result: Pf growth 48h)
O=[N+]([O-])c1ccc(C(O)CN2CCN(C/C=C/c3ccccc3)CC2)cc1 (stereo not given)	Pf growth 48h 7.4µM, Pf growth 96h 4.1µM
CCCOP(=O)(c1ccc(N(C)C)cc1)C(O)c1c(Cl)cccc1Cl (stereo not given)	Pf growth 48h inconclusive, Pf growth 96h 8.3µM
Cc1ccc(C(O)P(=O)(OCCC(C)C)c2ccc(N(C)C)cc2)cc1 (stereo not given)	Pf growth 48h 12µM, Pf growth 96h inconclusive (no result: VACV Venus inh, Vaccinia mCherry)
COc1ccccc1CNC(=O)c1cc2cccc3c2n1CC(C)S3 (stereo not given)	Vaccinia mCherry inconclusive (no result: Pf growth 48h, Pf growth 96h, AMA1-RON2 inh)
Cn1cnc(S(=O)(=O)N2CCC(C(=O)NCc3ccc(F)cc3)CC2)c1	none (no result: Pf growth 48h, Pf growth 96h, AMA1-RON2 inh)
CC(CNC(=O)c1csc2c1CCCCC2)c1ccccc1 (stereo not given)	none (no result: Pf growth 48h, Pf growth 96h, AMA1-RON2 inh)
O=C(Cc1cccc(NC(=O)C2CCN(C(=O)c3ccccc3)CC2)c1)Nc1cccc(C(=O)N2CCCC2)c1	Pf growth 48h inconclusive
O=C(Cc1ccccc1)N1CCN(C/C=C/c2ccccc2)CC1	Pf growth 96h 3.3µM (no result: Vaccinia mCherry)
O=C(NC(=S)N1CCN(C/C=C/c2ccccc2)CC1)c1cccnc1	Pf growth 48h 9.3µM, Pf growth 96h 3.3µM, VACV Venus inh inconclusive, Vaccinia mCherry inconclusive
O=C(NC1CC(=O)N(c2ccc(F)cc2)C1)c1ccc(S(=O)(=O)N2CCOCC2)cc1 (stereo not given)	none (no result: Pf growth 48h, Pf growth 96h, AMA1-RON2 inh)
CCOc1ccccc1CNC(=O)c1cn(-c2ccc(OC)cc2)c(=O)c2ccccc12	none (no result: Pf growth 48h, Pf growth 96h, AMA1-RON2 inh)
N=c1ccn(Cc2cccc(F)c2)cc1	Pf growth 48h 2.3µM, Vaccinia mCherry inconclusive
Cn1c(-c2ccccc2)c(C=O)c2ccccc21	Pf growth 96h inconclusive (no result: VACV Venus inh, Vaccinia mCherry)
CC(C)N(C(=O)CSc1nnc(-c2cc3ccccc3cc2O)n1Cc1ccco1)C(C)C	Pf growth 48h 2.1µM (no result: VACV Venus inh, Vaccinia mCherry)
CN(C)c1ccc(CCC2C=Cc3ccccc32)cc1 (stereo not given)	none (no result: Pf growth 48h, Pf growth 96h, AMA1-RON2 inh)
O=C(NC(=S)N1CCN(C/C=C/c2ccccc2)CC1)c1ccc(F)cc1	Pf growth 48h 10µM, Pf growth 96h inconclusive, Vaccinia mCherry inconclusive
O=C(Cc1cccc(NC(=O)C2CCN(C(=O)C3CCCC3)CC2)c1)Nc1cccc(C(=O)N2CCCCC2)c1	none (no result: Pf growth 48h, Pf growth 96h)
O=C1C(C=NC2CC2)=C(O)c2ccccc21	Pf growth 96h 13µM (no result: Pf growth 48h, Vaccinia mCherry)
C(=C/c1ccccc1)/CN1CCN(C(c2ccccc2)c2ccccc2)CC1	Pf growth 48h inconclusive, Pf growth 96h 7.2µM (no result: VACV Venus inh, Vaccinia mCherry, AMA1-RON2 inh)
CCCOP(=O)(c1ccc(N(C)C)cc1)C(O)c1ccc(Cl)cc1Cl (stereo not given)	Pf growth 48h 7.4µM, Pf growth 96h 13µM
CC(C)CCOP(=O)(c1ccc(N(C)C)cc1)C(O)c1c(Cl)cccc1Cl (stereo not given)	Pf growth 48h 10µM, Pf growth 96h 12µM (no result: VACV Venus inh, Vaccinia mCherry)
CC(C)COP(=O)(c1ccc(N(C)C)cc1)C(O)c1ccc(Br)cc1 (stereo not given)	Pf growth 48h inconclusive, Pf growth 96h 10µM (no result: VACV Venus inh, Vaccinia mCherry)
CCOP(=O)(c1ccc(N(C)C)cc1)C(O)c1c(Cl)cccc1Cl (stereo not given)	Pf growth 48h inconclusive, Pf growth 96h inconclusive (no result: VACV Venus inh, Vaccinia mCherry)
NCCc1nc(-c2ccccc2)cs1	Pf growth 96h 13µM
Cn1c(C(=O)O)c(C=O)c2ccccc21	Pf growth 96h 10µM
COc1ccccc1N1CCN(C(=O)c2cc3ccc4ccc(C)[nH]c4c3n2)CC1	none (no result: Pf growth 48h, Pf growth 96h, AMA1-RON2 inh)
CN(C)c1ccc(P(=O)(OCc2ccccc2)C(O)c2ccc(Br)cc2)cc1 (stereo not given)	Pf growth 48h inconclusive, Pf growth 96h inconclusive
COc1cc(-c2ccc(Cl)cn2)cc2c1OCCN(S(=O)(=O)C[C@]13CC[C@H](CC1=O)C3(C)C)C2	none (no result: Pf growth 48h, Pf growth 96h, AMA1-RON2 inh)
O=C(Cc1cccc(NC(=O)C2CCN(C(=O)C3CCCC3)CC2)c1)Nc1cccc(C(=O)N2CCCC2)c1	Pf growth 48h 15µM, Pf growth 96h inconclusive
O=[N+]([O-])c1ccc(C(O)CN2CCN(Cc3ccccc3)CC2)cc1 (stereo not given)	Pf growth 48h inconclusive, Pf growth 96h inconclusive, Vaccinia mCherry inconclusive
O=C(Nc1cccc(C(F)(F)F)c1)C1CCCN(S(=O)(=O)c2cccc3nsnc23)C1 (stereo not given)	none (no result: Pf growth 48h, Pf growth 96h, AMA1-RON2 inh)
CCc1nc2ccc(C(=O)NCc3ccc(SC)cc3)cc2nc1CC	none (no result: Pf growth 48h, Pf growth 96h, AMA1-RON2 inh)
Cc1ccc(NC(=O)CCc2nc3cccnc3n2-c2ccccc2)cc1Cl	none (no result: Pf growth 48h, Pf growth 96h, AMA1-RON2 inh)
Cc1nc(CC(=O)Nc2cc(Cl)ccc2C)cs1	none (no result: Pf growth 48h, Pf growth 96h, AMA1-RON2 inh)
O=C1C(C=NCCCN2CCCC2=O)=C(O)c2ccccc21	Pf growth 96h 13µM (no result: VACV Venus inh, Vaccinia mCherry)
O=C1C(C=NCCCn2ccnc2)=C(O)c2ccccc21	none (no result: Pf growth 48h, Pf growth 96h, VACV Venus inh, Vaccinia mCherry)
Cc1ccc(Cl)cc1N1CCN(C(=O)c2sc3nc4n(c(=O)c3c2C)CCC4)CC1	none (no result: Pf growth 48h, Pf growth 96h, AMA1-RON2 inh)
COc1ccc(OCC(=O)NCCS(=O)(=O)N2CCN(c3cccc(Cl)c3)CC2)cc1	none (no result: Pf growth 48h, Pf growth 96h, AMA1-RON2 inh)
NC(=O)Cc1nc(-c2ccccc2)cs1	Pf growth 96h inconclusive
